# Measurements as given in the supplement of paper PMC10849652.
# Of roughly 7,900 targets only a part is listed; those with a hit were picked by preference. About 0.6% of all pairs of compound and target were hits. A number with no mark means an inactive call.
# Tests used:
# Assay in all cases: log2 fold change, soluble protein after heating vs DMSO (PISA); higher = thermal stabilisation; K562 cells, 10 uM, 30 min; active = over 0.2 and 3.5 SD of the protein, either way, in both replicates (recomputed)
# erlotinib = compound: C#Cc1cccc(Nc2ncnc3cc(OCCOC)c(OCCOC)cc23)c1 [erlotinib]
# Procedure, shortened: (§1)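 Values are thermal stability changes relative to control samples and are taken from duplicates. They are stated as log2 fold changes. Before quantification by TMTpro 16plex LC-MS/MS with equalised channel sums, K562 cells at 2×10^6 cells/mL were treated with 10 μM compound for 30 min, heated in aliquots for 3 min across 48°C-58°C, pooled, extracted in PBS with 0.5% NP-40 at 4°C, and centrifuged at 21,000xg for 90 min to give the soluble supernatant.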
# [1] = compound: C/C(=N\NC(=O)C1=CC(=CC=C1)S(=O)(=O)N2CCOCC2)/C3=C(C=CC(=C3)Cl)O
# Procedure, shortened: as §1
# [2] = compound: C1=CC(=C(C=C1Cl)C2=NC3=NC=CN=C3C(=N2)NC4=CC=NC=C4)F
# Procedure, shortened: as §1
# [3] = compound: C1=CC(=CC=C1C2=NC3=C(N2)C=C(C=C3)C(=O)N)OC4=CC=C(C=C4)Cl
# Procedure, shortened: as §1
# [4] = compound: C1=CC2=C(C=CC(=C2)/C=C\3/C(=O)NC(=NCC4=CC=CS4)S3)N=C1
# Procedure, shortened: as §1
# [5] = compound: C1=CC2=NC=CN=C2C=C1/C=C/3\C(=O)NC(=O)S3
# Procedure, shortened: as §1
# [6] = compound: C1=CC=C(C=C1)C2=NC(=C(N2)C3=CC=NC=C3)C4=CC(=C(C=C4)Cl)O
# Procedure, shortened: as §1
# [7] = compound: C1=CC=C2C(=C1)C3=NNC4=CC=CC(=C43)C2=O
# Procedure, shortened: as §1
# [8] = compound: C1CCN(C1)C(=O)NC2=CC=CC(=C2)NC3=NC=C(C(=N3)NCCC4=CN=CN4)Br
# Procedure, shortened: as §1
# [9] = compound: C1CN(CCC1(CC2=CC=C(C=C2)Cl)N)C3=NC=NC4=C3C=CN4
# Procedure, shortened: as §1
# IRAK-1-4 Inhibitor I = compound: C1COCCN1CCN2C3=CC=CC=C3N=C2NC(=O)C4=CC(=CC=C4)[N+](=O)[O-] [IRAK-1-4 Inhibitor I]
# Procedure, shortened: as §1
# ibrutinib = compound: C=CC(=O)N1CCC[C@@H](n2nc(-c3ccc(Oc4ccccc4)cc3)c3c(N)ncnc32)C1 [ibrutinib]
# Procedure, shortened: as §1
# [10] = compound: CC(=O)c1cnc2ccc(-c3cc(Cl)c(O)c(Cl)c3)nc2c1N[C@H]1CC[C@H](CN(C)C)CC1
# Procedure, shortened: as §1
# ralimetinib = compound: CC(C)(C)Cn1c(N)nc2ccc(-c3[nH]c(C(C)(C)C)nc3-c3ccc(F)cc3)nc21 [ralimetinib]
# Procedure, shortened: as §1
# [11] = compound: CC(C)(O)CC(=O)NCCn1ccc2ncnc(Nc3ccc(Oc4cccc(C(F)(F)F)c4)c(Cl)c3)c21
# Procedure, shortened: as §1
# [12] = compound: CC(C)C1=C2N=C(C=C(N2N=C1)NCC3=CC=CC=C3)NCCCCCCN
# Procedure, shortened: as §1
# [13] = compound: CC(C)C[C@@H](C=O)NC(=O)[C@H](CC(C)C)NC(=O)[C@H](CC(C)C)NC(=O)OCc1ccccc1
# Procedure, shortened: as §1
# pinometostat = compound: CC(C)N(C[C@H]1O[C@@H](n2cnc3c(N)ncnc32)[C@H](O)[C@@H]1O)[C@H]1C[C@@H](CCc2nc3cc(C(C)(C)C)ccc3[nH]2)C1 [pinometostat]
# Procedure, shortened: as §1
# [14] = compound: CC1=C(C(CC(=O)N1)C2=CC=C(C=C2)C(F)(F)F)C(=O)NC3=C(C=C4C(=C3)C=NN4)F
# Procedure, shortened: as §1
# [15] = compound: CC1=C(C2=C(C=C1)C(=O)C3=CC=CC=C3N2CCCN)C
# Procedure, shortened: as §1
# Chain of UniProt Q13889 (Q13889 whole entry, looked up): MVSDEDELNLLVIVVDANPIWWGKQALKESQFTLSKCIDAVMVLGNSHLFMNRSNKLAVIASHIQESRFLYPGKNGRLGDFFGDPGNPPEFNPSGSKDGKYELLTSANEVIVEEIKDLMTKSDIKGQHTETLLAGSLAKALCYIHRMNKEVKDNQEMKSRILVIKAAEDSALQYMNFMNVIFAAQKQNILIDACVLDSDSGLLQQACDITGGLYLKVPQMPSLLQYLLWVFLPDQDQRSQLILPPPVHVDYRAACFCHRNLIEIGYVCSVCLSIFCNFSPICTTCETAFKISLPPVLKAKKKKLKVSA
# Chain of UniProt Q12894 (Q12894 whole entry, looked up): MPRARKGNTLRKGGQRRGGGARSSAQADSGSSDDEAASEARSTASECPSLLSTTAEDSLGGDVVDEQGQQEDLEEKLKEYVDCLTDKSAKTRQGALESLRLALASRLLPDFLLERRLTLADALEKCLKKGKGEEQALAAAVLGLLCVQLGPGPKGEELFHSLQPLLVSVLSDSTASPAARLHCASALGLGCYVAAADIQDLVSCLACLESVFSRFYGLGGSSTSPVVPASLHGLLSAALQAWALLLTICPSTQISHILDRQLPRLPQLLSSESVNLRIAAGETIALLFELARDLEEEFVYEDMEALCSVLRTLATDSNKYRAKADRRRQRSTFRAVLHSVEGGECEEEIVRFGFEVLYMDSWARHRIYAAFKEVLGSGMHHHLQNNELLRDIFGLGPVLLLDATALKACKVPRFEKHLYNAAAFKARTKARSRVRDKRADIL
# Chain of UniProt P15260 (P15260 whole entry, looked up): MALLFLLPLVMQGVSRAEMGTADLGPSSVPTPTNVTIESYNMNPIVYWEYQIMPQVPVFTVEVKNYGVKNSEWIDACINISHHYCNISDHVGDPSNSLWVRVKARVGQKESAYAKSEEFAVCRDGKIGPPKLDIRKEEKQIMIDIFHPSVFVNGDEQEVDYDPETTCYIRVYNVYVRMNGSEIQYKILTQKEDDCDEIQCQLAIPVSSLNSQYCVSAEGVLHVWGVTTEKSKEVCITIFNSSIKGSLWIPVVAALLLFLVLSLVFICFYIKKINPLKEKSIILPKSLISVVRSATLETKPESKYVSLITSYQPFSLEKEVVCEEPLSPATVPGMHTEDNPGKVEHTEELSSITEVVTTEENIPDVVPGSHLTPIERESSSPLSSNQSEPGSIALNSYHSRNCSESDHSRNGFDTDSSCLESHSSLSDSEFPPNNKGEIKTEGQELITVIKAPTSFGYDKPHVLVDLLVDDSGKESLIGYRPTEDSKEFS
# Chain of UniProt P11142 (P11142 whole entry, looked up): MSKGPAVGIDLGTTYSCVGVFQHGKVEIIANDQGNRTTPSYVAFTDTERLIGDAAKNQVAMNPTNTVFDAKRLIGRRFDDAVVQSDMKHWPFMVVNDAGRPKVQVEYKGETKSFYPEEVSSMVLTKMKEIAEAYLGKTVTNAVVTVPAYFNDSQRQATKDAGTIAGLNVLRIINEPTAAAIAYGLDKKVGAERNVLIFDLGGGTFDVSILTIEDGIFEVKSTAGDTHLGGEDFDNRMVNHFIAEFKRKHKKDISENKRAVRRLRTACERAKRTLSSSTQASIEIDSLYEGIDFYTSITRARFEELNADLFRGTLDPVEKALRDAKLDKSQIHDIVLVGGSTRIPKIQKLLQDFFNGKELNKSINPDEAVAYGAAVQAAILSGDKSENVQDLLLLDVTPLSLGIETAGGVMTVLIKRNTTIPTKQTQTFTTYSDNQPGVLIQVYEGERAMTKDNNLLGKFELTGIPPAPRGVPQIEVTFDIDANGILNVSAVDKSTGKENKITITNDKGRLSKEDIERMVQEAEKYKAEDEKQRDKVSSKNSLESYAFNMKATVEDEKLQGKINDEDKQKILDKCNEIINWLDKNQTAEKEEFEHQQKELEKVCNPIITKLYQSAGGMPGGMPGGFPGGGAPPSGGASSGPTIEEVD
# Chain of UniProt O94925 (O94925 whole entry, looked up): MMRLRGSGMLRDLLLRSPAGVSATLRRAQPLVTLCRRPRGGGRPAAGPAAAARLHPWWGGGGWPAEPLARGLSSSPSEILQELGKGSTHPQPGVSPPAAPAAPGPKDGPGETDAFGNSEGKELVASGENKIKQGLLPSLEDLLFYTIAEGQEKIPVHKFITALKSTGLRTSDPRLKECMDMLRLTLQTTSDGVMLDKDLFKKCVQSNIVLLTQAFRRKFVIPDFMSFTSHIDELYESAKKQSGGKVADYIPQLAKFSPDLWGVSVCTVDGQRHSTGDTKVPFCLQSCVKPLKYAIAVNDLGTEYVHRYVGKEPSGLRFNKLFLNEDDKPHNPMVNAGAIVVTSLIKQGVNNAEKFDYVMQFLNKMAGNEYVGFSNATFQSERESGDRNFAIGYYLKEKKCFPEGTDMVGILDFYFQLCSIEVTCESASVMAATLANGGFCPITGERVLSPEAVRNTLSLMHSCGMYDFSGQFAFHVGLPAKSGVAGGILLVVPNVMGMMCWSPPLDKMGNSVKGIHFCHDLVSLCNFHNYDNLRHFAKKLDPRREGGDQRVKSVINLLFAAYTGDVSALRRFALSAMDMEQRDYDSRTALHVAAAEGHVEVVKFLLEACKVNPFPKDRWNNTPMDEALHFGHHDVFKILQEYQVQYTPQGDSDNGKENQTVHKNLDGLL
# Chain of UniProt P05362 (P05362 whole entry, looked up): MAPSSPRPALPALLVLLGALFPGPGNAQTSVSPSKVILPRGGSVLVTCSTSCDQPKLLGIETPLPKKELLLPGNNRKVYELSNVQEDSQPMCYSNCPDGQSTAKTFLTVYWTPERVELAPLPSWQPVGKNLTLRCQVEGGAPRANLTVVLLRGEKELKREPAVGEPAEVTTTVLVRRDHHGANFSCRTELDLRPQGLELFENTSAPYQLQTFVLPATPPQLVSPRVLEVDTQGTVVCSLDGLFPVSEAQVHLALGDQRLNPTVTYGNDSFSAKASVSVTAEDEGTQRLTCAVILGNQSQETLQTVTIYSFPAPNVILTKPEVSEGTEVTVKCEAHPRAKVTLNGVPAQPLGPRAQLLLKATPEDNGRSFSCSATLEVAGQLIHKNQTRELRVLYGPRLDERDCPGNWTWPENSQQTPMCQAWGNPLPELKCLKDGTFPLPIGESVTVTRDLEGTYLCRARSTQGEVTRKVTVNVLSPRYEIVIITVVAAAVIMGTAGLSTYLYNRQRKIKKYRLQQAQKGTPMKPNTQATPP
# Chain of UniProt Q9Y680 (Q9Y680 whole entry, looked up): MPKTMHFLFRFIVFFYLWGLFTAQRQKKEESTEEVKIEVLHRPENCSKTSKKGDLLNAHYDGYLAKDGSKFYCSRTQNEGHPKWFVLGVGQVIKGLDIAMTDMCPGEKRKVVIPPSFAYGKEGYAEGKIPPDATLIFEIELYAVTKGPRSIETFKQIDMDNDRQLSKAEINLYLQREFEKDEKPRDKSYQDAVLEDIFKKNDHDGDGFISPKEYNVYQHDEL
# Chain of UniProt P09211 (P09211 whole entry, looked up): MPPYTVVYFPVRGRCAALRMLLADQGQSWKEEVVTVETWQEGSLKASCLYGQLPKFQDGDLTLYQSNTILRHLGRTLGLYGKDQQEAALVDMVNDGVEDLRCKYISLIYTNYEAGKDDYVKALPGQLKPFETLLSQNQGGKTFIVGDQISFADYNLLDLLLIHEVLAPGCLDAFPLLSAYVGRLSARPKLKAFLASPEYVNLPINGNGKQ
# Chain of UniProt Q9H6D7 (Q9H6D7 whole entry, looked up): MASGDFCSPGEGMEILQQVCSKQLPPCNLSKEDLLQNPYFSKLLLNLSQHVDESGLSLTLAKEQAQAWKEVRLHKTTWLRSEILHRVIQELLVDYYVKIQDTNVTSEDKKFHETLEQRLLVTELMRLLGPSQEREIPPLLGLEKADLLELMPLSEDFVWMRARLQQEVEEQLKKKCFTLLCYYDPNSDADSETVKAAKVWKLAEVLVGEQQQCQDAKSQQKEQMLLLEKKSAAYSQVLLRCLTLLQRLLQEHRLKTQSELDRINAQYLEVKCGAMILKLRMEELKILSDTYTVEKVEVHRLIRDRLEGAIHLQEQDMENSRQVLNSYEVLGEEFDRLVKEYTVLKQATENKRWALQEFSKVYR
# Chain of UniProt P29083 (P29083 whole entry, looked up): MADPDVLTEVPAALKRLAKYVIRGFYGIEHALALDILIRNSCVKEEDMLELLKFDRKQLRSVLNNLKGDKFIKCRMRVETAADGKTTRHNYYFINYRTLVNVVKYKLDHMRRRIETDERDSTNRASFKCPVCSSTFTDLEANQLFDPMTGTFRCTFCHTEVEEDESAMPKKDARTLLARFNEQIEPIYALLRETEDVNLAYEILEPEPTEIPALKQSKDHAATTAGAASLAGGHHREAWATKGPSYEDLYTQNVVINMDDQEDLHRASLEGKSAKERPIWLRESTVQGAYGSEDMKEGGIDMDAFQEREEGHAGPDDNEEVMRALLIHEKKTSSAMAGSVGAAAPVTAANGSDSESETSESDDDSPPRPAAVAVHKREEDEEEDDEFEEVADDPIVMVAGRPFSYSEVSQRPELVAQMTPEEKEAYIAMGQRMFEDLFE
# Chain of UniProt Q9H0R8 (Q9H0R8 whole entry, looked up): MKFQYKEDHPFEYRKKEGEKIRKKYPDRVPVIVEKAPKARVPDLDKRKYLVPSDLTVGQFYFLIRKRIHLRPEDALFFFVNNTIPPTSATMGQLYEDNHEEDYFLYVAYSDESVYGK
# Chain of UniProt P39748 (P39748 whole entry, looked up): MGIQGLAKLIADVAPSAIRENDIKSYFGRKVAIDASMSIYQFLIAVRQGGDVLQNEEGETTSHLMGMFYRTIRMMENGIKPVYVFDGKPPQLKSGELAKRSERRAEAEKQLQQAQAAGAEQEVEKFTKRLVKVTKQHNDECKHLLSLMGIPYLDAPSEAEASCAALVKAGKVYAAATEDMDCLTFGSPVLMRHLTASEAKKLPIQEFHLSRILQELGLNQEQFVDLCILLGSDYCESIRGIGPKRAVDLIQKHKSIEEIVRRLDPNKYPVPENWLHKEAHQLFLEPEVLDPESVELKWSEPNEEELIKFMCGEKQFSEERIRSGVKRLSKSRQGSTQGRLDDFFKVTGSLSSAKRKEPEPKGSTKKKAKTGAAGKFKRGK
Target,log2 fold change (erlotinib),log2 fold change [1],log2 fold change [2],log2 fold change [3],log2 fold change [4],log2 fold change [5],log2 fold change [6],log2 fold change [7],log2 fold change [8],log2 fold change [9],log2 fold change (IRAK-1-4 Inhibitor I),log2 fold change (ibrutinib),log2 fold change [10],log2 fold change (ralimetinib),log2 fold change [11],log2 fold change [12],log2 fold change [13],log2 fold change (pinometostat),log2 fold change [14],log2 fold change [15]
HEATR5B (UniProt Q9P2D3),-0.009,0.059,-0.128,0.025,-0.067,0.004,0.007,0.05,-0.026,0.043,-0.002,0.017,0.014,0.04,-0.021,-0.063,0.023,0.008,0.022,0.01
IFNGR1 (UniProt P15260),0.256,0.003,0.156,-0.208,-0.033,-0.033,-0.066,-0.035,0.048,0.247,,0.224,-0.086,-0.017,-0.067,0.199,0.14,,0.054,-0.093
GLS (UniProt O94925),0.003,0.105,0.174,-0.107,-0.043,0.14,0.034,-0.023,-0.091,-0.03,0.051,-0.096,0.002,-0.071,-0.14,0.004,0.032,-0.037,0.008,0.002
GTF2H3 (UniProt Q13889),-0.002,0.041,-0.115,0.051,0.027,-0.017,0.014,0.012,-0.004,0.044,-0.06,0.056,0.063,0.049,0.006,0.011,0,0.06,-0.074,0.02
GTF2E1 (UniProt P29083),0.067,0.145,0.046,-0.002,0.094,0.007,0.025,0.039,-0.076,0.017,-0.048,-0.06,-0.051,-0.018,-0.178,-0.147,0.016,-0.046,0.003,-0.007
HAUS4 (UniProt Q9H6D7),-0.112,0.097,0.041,-0.095,0.018,-0.065,-0.085,-0.087,-0.001,0.001,,0.103,-0.107,0.112,0.246,-0.51 (active),0.139,,0.095,0.048
FEN1 (UniProt P39748),0.126,0.098,0.091,0.026,0.172,0.003,0.118,0.026,0.007,-0.068,-0.071,-0.016,-0.116,-0.008,-0.368,-0.393,0.039,-0.03,-0.067,-0.016
GCDH (UniProt Q92947),0.016,-0.078,0.045,-0.273 (active),0.081,-0.011,0.082,0.048,-0.011,0.039,0.018,0.025,-0.092,0.007,-0.09,0.05,0.003,-0.053,-0.012,0.055
FIBP (UniProt O43427),0.023,0.088,0.011,-0.002,0.107,-0.023,-0.032,0.011,-0.144,0.125,0.026,0.019,-0.146,0.041,-0.143,0.018,0.065,0.075,,-0.039
ICAM1 (UniProt P05362),0.008,0.008,0.015,0.018,-0.005,-0.033,-0.01,-0.004,-0.047,0.073,0.056,0.042,-0.039,-0.02,0.002,0.157,-0.001,-0.009,-0.028,0.045
FKBP7 (UniProt Q9Y680),-0.027,-0.027,0.005,0.037,0,0.081,-0.037,-0.042,0.039,0.048,0.018,0.033,-0.031,-0.033,0.017,0.055,-0.005,-0.059,-0.029,-0.022
GABARAPL1 isoform 2 (UniProt Q9H0R8),0.071,-0.012,-0.023,-0.029,0.074,-0.033,-0.001,0.02,-0.02,0.016,0.031,-0.057,-0.065,-0.003,-0.024,-0.369 (active),0.092,-0.044,-0.047,0.023
GSTP1 (UniProt P09211),0.021,0.038,0.013,-0.016,0.041,0.037,0.014,0.005,0.021,0.057,0.12,-0.038,-0.074,-0.021,-0.015,0.016,-0.023,-0.026,-0.004,0.03
HSPA8 (UniProt P11142),-0.016,-0.031,0.01,-0.014,0,0,-0.003,-0.088,0.009,0.017,0.032,-0.015,0.014,-0.004,0.029,0.037,-0.013,-0.023,-0.009,-0.016
HHEX (UniProt Q03014),-0.043,-0.206,0.069,0.044,0.008,-0.022,-0.044,0.037,-0.004,0.022,0.045,0.059,0.005,-0.059,-0.064,-0.113,0.189,-0.075,0.086,-0.074
IFRD2 isoform 2 (UniProt Q12894),0.204,-0.109,0.003,0.084,0.048,0.082,-0.051,0.118,0.302,0.04,0.141,0.063,0.369,-0.045,0.013,0.07,0.019,0.144,-0.116,-1.69 (active)
